Bioassay records: PubChem BioAssay, several laboratories
Hits are enriched below; roughly 3.2% of the tested compounds scored in any of these assays.
Bim-Mcl-1: human Bim-Mcl-1 interaction inhibition. Bead-based flow cytometry, Bim peptide-Mcl-1 binding. Q07820. inhibition, % at 10 µM. AID 1009. 190,000 compounds, 0.1% hits; in the data active = inhibition above about 40%;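 also: 0% = no compound tracer wells and 100% = peptide blocker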
Mcl1 Bid PPI: disrupts binding of human Mcl-1 to Bid peptide; inhibition, % at 21.7 µM; 220,000 compounds, 0.97% hits; AID 1021; Q07820; TR-FRET Mcl-1/Bid-Dy647 peptide binding, 1536-well;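 active = compounds that cut the binding signal by more than half at the single screening dose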;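 also: His-tagged Mcl-1 with europium anti-His antibody binding Bid BH3 peptide; 0% = Mcl-1 plus peptide wells and 100% = peptide-only wells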
14-3-3 Bad PPI: disrupts binding of bovine 14-3-3 zeta to phospho-Bad peptide. inhibition, % at 21.7 µM. 220,000 compounds, 0.71% hits. P63103. TR-FRET 14-3-3zeta/Dy647-pBad peptide displacement, 1 h;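 active = inhibition above about 70%, limit read from the data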;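 also: 0% = full 14-3-3 plus peptide FRET controls and 100% = background without 14-3-3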
Mcl1 Noxa PPI: disrupts binding of human Mcl-1 to Noxa peptide; TR-FRET Mcl-1/Noxa peptide binding, 2 h; 220,000 compounds, 1.5% hits; inhibition, % at 21.7 µM; Q07820;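 active = compounds that cut the protein-peptide binding signal by more than 50% relative to plate controls in a single-dose test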;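 also: His-tagged Mcl-1 with rhodamine Noxa BH3 peptide and terbium anti-His antibody; 0% = Mcl-1 plus Noxa peptide wells and 100% = peptide-only wells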
p47phox inh: inhibitors of human p47phox binding. P14598. p47phox/p22phox peptide binding, fluorescence polarization, 2 h. inhibition, % at 24.7 µM. 220,000 compounds, 0.53% hits. AID 1274;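 active = inhibition above about 30%, limit read from the data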;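 also: 0% = p47phox with labelled peptide and 100% = labelled peptide alone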
Target sequence (P14598 whole entry, looked up): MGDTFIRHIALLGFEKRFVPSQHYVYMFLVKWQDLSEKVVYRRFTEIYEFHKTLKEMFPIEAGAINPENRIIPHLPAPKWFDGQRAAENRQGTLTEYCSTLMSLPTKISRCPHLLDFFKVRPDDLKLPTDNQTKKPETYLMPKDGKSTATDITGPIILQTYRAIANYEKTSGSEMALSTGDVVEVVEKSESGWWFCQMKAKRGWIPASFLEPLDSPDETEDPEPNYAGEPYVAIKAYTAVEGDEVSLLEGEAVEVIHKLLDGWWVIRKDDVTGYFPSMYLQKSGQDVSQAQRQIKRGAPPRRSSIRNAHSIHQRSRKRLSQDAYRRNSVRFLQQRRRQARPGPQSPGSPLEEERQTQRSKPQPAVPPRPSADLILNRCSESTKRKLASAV
An asterisk follows results filed as active; [ ] = remark or other dose.

For Cc1[nH]n(-c2ccccc2)c(=S)c1C=Nc1cccc([N+](=O)[O-])c1 the results were Bim-Mcl-1 -3.0, Mcl1 Bid PPI -93.7, 14-3-3 Bad PPI -15.8, Mcl1 Noxa PPI 35.0 and p47phox inh 89.0*.
O=C1c2ccccc2C(=O)c2c(NCCCN(CCO)CCO)cccc21 was read as Bim-Mcl-1 -3.0, Mcl1 Bid PPI -35.5, 14-3-3 Bad PPI -27.5, Mcl1 Noxa PPI 7.5 and p47phox inh 37.3*.
For COc1cc(CCC(=O)Nc2ccc(Cl)c(C(F)(F)F)c2)cc(OC)c1OC the results were Bim-Mcl-1 -5.0, Mcl1 Bid PPI -9.6, 14-3-3 Bad PPI 75.4*[fluorescence artefact?], Mcl1 Noxa PPI -2.6 and p47phox inh -5.9.
O=c1c(C(c2ccc(O)cc2)c2c(O)nc3n(c2=O)CCS3)c(O)nc2n1CCS2 was read as Bim-Mcl-1 0.0, Mcl1 Bid PPI -9.1, 14-3-3 Bad PPI 55.1, Mcl1 Noxa PPI 60.0* and p47phox inh -35.2.
Screening COc1ccccc1/C=C/C=N/NC(=O)c1cc(-c2ccco2)[nH]n1 returned Mcl1 Bid PPI -36.8, 14-3-3 Bad PPI 11.7, Mcl1 Noxa PPI 61.6* and p47phox inh -26.8.
Cc1nnc(SCc2cc(=O)oc3cc(O)ccc23)n1Cc1ccccc1 was read as Bim-Mcl-1 -3.0, Mcl1 Bid PPI -12.1, 14-3-3 Bad PPI 2.6, Mcl1 Noxa PPI 12.5 and p47phox inh -11.2.
Cc1cccc(C(=O)N=c2c(C#N)cc3c(=O)n4cccc(C)c4nc3n2Cc2ccco2)c1 was read as Bim-Mcl-1 0.0, Mcl1 Bid PPI 0.1, 14-3-3 Bad PPI -14.4, Mcl1 Noxa PPI 86.1* and p47phox inh -23.4.
Cc1cc(NC(=O)CCSc2ccc(Cl)cc2)no1 was read as Bim-Mcl-1 -3.0, Mcl1 Bid PPI -17.8, 14-3-3 Bad PPI 4.1, Mcl1 Noxa PPI 29.5 and p47phox inh 4.1.
`Cc1ccc(C)n1Cc1ccc(C(=O)O)cc1` gave Bim-Mcl-1 0.0, Mcl1 Bid PPI -18.8, 14-3-3 Bad PPI -27.5, Mcl1 Noxa PPI 61.6* and p47phox inh -31.0.
COc1cc([N+](=O)[O-])ccc1NC(=O)COC(=O)c1ccc(NC(N)=O)cc1 was read as Mcl1 Bid PPI 61.2*, 14-3-3 Bad PPI 42.8, Mcl1 Noxa PPI 72.3* and p47phox inh -5.2.
CC(C)=CCC/C(C)=C/CN(CC(C)O)CC(C)O (centres undefined) was read as Bim-Mcl-1 -1.0, Mcl1 Bid PPI -40.6, 14-3-3 Bad PPI 23.2, Mcl1 Noxa PPI 10.5 and p47phox inh -6.6.
`CCc1ccc(C(=O)NC2CCCCC2)s1` gave Bim-Mcl-1 -3.0, Mcl1 Bid PPI 61.4*, 14-3-3 Bad PPI 0.8, Mcl1 Noxa PPI -3.5 and p47phox inh -10.8.
`O=C1C(=Cc2cccn2-c2ccccc2)C(=O)c2ccccc21` gave Bim-Mcl-1 4.0, Mcl1 Bid PPI 72.7*, 14-3-3 Bad PPI 81.6*[fluorescence artefact?], Mcl1 Noxa PPI 102.0* and p47phox inh 32.9*.
Screening CN(CC(=O)Nc1ccc(F)cc1)C(=O)CSc1nc2ncc(Cl)cc2[nH]1 returned Bim-Mcl-1 -3.0, Mcl1 Bid PPI -5.2, 14-3-3 Bad PPI 7.9, Mcl1 Noxa PPI 67.3* and p47phox inh -4.1.
O=C(NCCCN1CCCCCC1)c1ccc(CS(=O)(=O)Cc2ccccc2F)o1 was read as Bim-Mcl-1 -3.0, Mcl1 Bid PPI 14.1, 14-3-3 Bad PPI -97.2, Mcl1 Noxa PPI 13.2 and p47phox inh 89.0*.
For O=C(c1cccnc1)N1CCN(Cc2cccc(F)c2)CC1 the results were Bim-Mcl-1 0.0, Mcl1 Bid PPI 2.6, 14-3-3 Bad PPI 75.5*, Mcl1 Noxa PPI -22.9 and p47phox inh -14.3.
Screening CC12CC(NC(=O)N1CCc1ccccc1)c1cc(Cl)ccc1O2 (centres undefined) returned Bim-Mcl-1 -6.0, Mcl1 Bid PPI 4.3, 14-3-3 Bad PPI -0.4, Mcl1 Noxa PPI 17.5 and p47phox inh -7.1.
Screening c1ccc(CN=C2NN=C(c3cc4ccccc4o3)CS2)cc1 returned Bim-Mcl-1 0.0, Mcl1 Bid PPI -34.5, 14-3-3 Bad PPI -4.0, Mcl1 Noxa PPI 93.1* and p47phox inh -29.6.
COc1ccc(-c2csc(NC(=S)NC(=O)/C=C/c3ccco3)n2)cc1Br was read as Mcl1 Bid PPI 7.7, 14-3-3 Bad PPI 17.4, Mcl1 Noxa PPI 65.7* and p47phox inh -51.2.
Screening CCOc1cc(S(=O)(=O)NCc2ccncc2)ccc1Cl returned Bim-Mcl-1 0.0, Mcl1 Bid PPI -12.5, 14-3-3 Bad PPI -6.9, Mcl1 Noxa PPI 7.5 and p47phox inh -17.4.
